These results are taken from PubChem BioAssay AID463173 (ICCB-Longwood Screening Facility, Harvard Medical School, 2010).

The whole screen tested about 52,000 compounds, of which about 4,300 (8.3%) were called active. This is one part of a sample in which actives are shown more often than they occur. Rule as the data show it: active = survival mostly below about 52% (no sharp cut-off); inactive = mostly above about 56%.

For the assay, the system named is DeltatarO mutant. In words: growth inhibition of S. aureus wild type versus tarO mutant, primary screen, teichoic acid synthesis inhibitors, RN4220, OD600 (AID 463173). To be noted: OD600, 18 h, active compounds read low, screened at 18.75 µg/mL (by protocol).
As to `O=C(O)c1ccc(NS(=O)(=O)c2ccc(Cl)c(C(=O)Nc3ccccc3)c2)cc1`, the survival is 73% (inactive). The value for `CCN(CC)CCNC(=O)Cn1ncc2c([nH]c3ccccc32)c1=O` was 89% (inactive); that for `O=C(Nc1sc2c(c1C(=O)NCc1ccccc1)CCCC2)c1cc(=O)c2cc(Cl)ccc2o1` was 49% (inactive); that for `Cc1ccc(C)c(N2CCN(C(=O)c3cc4c(=O)n(Cc5ccccc5)ccc4nc3C)CC2)c1` was 78% (inactive). Consider `CCCCOC(=O)c1ccc(NC(=O)c2ccc3c(c2)CCN3S(=O)(=O)c2ccccc2)cc1`, for which the survival was 57% (inactive). The value for `CCc1ccccc1NC(=O)c1ccc2nc(C(C)C)oc2c1` was 73% (inactive); that for `CCCCOC(=O)c1cccc(NC(=O)c2cc3ccccc3o2)c1` was 1% (active); that for `CCc1ccccc1NC(=O)CC(c1ccc(F)cc1)N1Cc2ccccc2C1=O` (stereo not drawn) was 117% (inactive).

For `c1ccc(-c2noc(-c3cccnc3NCc3ccco3)n2)cc1`, the survival is 60% (active). Turning to `COC(=O)c1ccc(C2Nc3c(C)cccc3-c3cc(C)nn32)cc1` (stereo not drawn), the survival is 74% (inactive).

In the case of `CC1CCN(S(=O)(=O)c2ccc3c(c2)N(CC(=O)N2CCN(c4ccc(Cl)cc4)CC2)C(=O)CO3)CC1`, the survival was 62% (inactive). The figure for `COc1cccc(N2CCN(C(=O)CN3CCSc4ccccc43)CC2)c1` is 83% (inactive); for `Cc1cccc(N2CCN(C(=O)CCc3nnc4n(CC(C)C)c(=O)c5ccccc5n34)CC2)c1C` it is 74% (inactive); for `CC1Cc2ccccc2N1C(=O)c1cnsn1` (stereo not drawn) it is 97% (inactive). The value for `COCCNC(=O)c1nn(-c2ccc(Cl)cc2)nc1CO` was 91% (inactive); that for `COc1ccc(S(=O)(=O)Nc2ccc(-c3cn4c(C)csc4n3)cc2)cc1` was 94% (inactive). Turning to `CCc1ccc(CNC(=O)COc2cc(=O)n(CC)c3ccccc23)cc1`, the survival was 55% (inactive). As for `CCCc1cc(=O)[nH]c(Nc2cc(C)cc(C)c2)n1`, the survival was 108% (inactive). The value for `COC(=O)c1sccc1S(=O)(=O)N(CC(=O)NCc1ccccc1)c1ccc(C)cc1` was 95% (inactive). The figure for `Cc1ccc(-c2nn3c(-c4ccccc4C)nnc3c3ccccc23)cc1` is 40% (inactive); for `COc1ccc(-n2nc3ccc(NC(=O)c4c(OC)cccc4OC)cc3n2)cc1` it is 135% (inactive). Regarding `CC(=O)Nc1ccc(NC(=O)CCc2c(C)nc3c(c(C)nn3-c3ccc(C)cc3)c2C)cc1`, the survival is 114% (inactive). In the case of `COc1cc(OC)cc(C(=O)Nc2ccc3oc(-c4ccc(Cl)cc4)nc3c2)c1`, the survival was 50% (active).

For `CCN(CC)CCNc1nc2c(c(=O)n(C)c(=O)n2C)n1CCc1ccccc1`, the survival is 103% (inactive).

As to `Cc1cccc(NC(=O)c2oc3ccccc3c2NC(=O)Cc2coc3ccc(C(C)C)cc23)c1`, the survival was 67% (inactive). Consider `COc1ccc(C(C(=O)Nc2ccc(C(C)C)cc2)N(C)C(=O)Cc2cccs2)cc1` (stereo not drawn), for which the survival was 127% (inactive). The figure for `COc1ccc(Br)cc1CNC(=O)C1COc2ccccc2C1` (stereo not drawn) is 49% (inactive); for `CCCc1cnc2c(c1SCC(=O)Nc1ccc([N+](=O)[O-])cc1)c(=O)n(C)c(=O)n2C` it is 66% (inactive); for `Cc1ccc2c(CC(=O)N(Cc3ccc(N(C)C)cc3)Cc3ccco3)coc2c1C` it is 45% (active). The value for `COc1ccc(OC)c(NC(=O)Cn2c(=O)c3cccn3c3ccccc32)c1` was 41% (active); that for `O=C(c1cc2ccccc2oc1=O)N(Cc1ccc(F)cc1)C1CC1` was 88% (inactive).

Take `COc1ccc(-c2nc(SCC(=O)N3CCN(c4ccc(F)cc4)CC3)n[nH]2)cc1`: the survival was 88% (inactive).

For `Cc1ccc(OCc2nc(-c3ccc(C(=O)NCCc4ccc(Cl)cc4)cc3)oc2C)cc1`, the survival is 84% (inactive). Regarding `O=C(CSc1oc(-c2ccco2)nc1S(=O)(=O)c1ccc(Cl)cc1)c1ccc(Cl)cc1`, the survival is 80% (inactive). The value for `O=c1c2c(nc3n1CCCS3)-c1ccccc1CC21CCCC1` was 73% (inactive). Turning to `COc1ccc(OCC(=O)Nc2cccc(-c3nc4ccccc4s3)c2C)cc1`, the survival was 106% (inactive). The figure for `Cc1ccc(CN(C(=O)COc2ccc([N+](=O)[O-])cc2)c2ccccn2)o1` is 62% (active). The figure for `CCOc1ccc(S(=O)(=O)N(CC(=O)Nc2ccc3c(c2)OCO3)c2ccc(C)cc2)cc1` is 50% (inactive); for `COc1ccc(N2CC(C(=O)NCc3nnnn3-c3ccc(C)c(C)c3)CC2=O)cc1` (stereo not drawn) it is 69% (inactive). `O=C(Cn1ncc2ccsc2c1=O)N1CCN(c2ccc(Cl)cc2)CC1`: the survival was 78% (inactive).

With `COc1ccc(-n2nc3c(N4CCCC(C(=O)NCCc5ccccc5C)C4)nnc(C)c3c2C)cc1` (stereo not drawn), the survival was 70% (inactive). Turning to `Cc1ccc(C(=O)N2CCCCC2)cc1NC(=O)c1nsc2ccccc12`, the survival is -4% (active). For the molecule `COc1ccc(C(=O)NCc2cn3ccc(C)cc3n2)cc1`, the survival is 96% (inactive). The value for `O=C(Cn1c(=O)n(-c2ccccc2Cl)c(=O)c2sc3ccccc3c21)NC1CCCCC1` was 109% (inactive); that for `Fc1ccc(CNCc2ccccc2)cc1` was 99% (inactive); that for `COc1ccccc1C(=O)N1CCN(Cc2cc(=O)oc3cc(C)ccc23)CC1` was 38% (active). For the molecule `O=S(=O)(NCC(c1ccco1)N1CCOCC1)c1ccc(Cl)cc1` (stereo not drawn), the survival is 86% (inactive). Take `Cc1ccc(NC(=O)Cn2ncn3c(cc4ccccc43)c2=O)cc1C`: the survival was 73% (inactive). Turning to `CCOC(=O)c1[nH]c2ccccc2c1NC(=O)c1cc(OCC)c(OCC)c(OCC)c1`, the survival was 97% (inactive). As for `O=S(=O)(NCCc1csc2nc(-c3ccccc3)nn12)c1ccc(Cl)s1`, the survival is 86% (inactive). The value for `COC(=O)C(NC(=O)CCc1c(C)nc2c(-c3ccccc3)c(C)nn2c1C)C(C)C` (stereo not drawn) was 109% (inactive). As to `COc1ccc(NC(=O)Cn2c(=O)n(Cc3nc(C)no3)c(=O)c3cc4c(cc32)OCO4)cc1`, the survival was 99% (inactive). In the case of `Cc1ccc2c(CC(=O)Nc3c(C(=O)Nc4cccc(Cl)c4)oc4ccccc34)coc2c1C`, the survival was 62% (inactive).

For the molecule `Cc1nn(CCCC(=O)Nc2cc(C(F)(F)F)ccc2Cl)c(=O)c2c1sc1ccccc12`, the survival is 78% (inactive). Regarding `COc1ccc(OC)c(NC(=O)/C=C/c2ccc(C)o2)c1`, the survival was 40% (active). The figure for `CCOc1ccc(C(=O)c2oc3ccccc3c2NC(=O)Cc2coc3cc(C)cc(C)c23)cc1` is 100% (inactive); for `CC(C)c1ccc2occ(CC(=O)Nc3cccc(C(F)(F)F)c3)c2c1` it is 0% (active).

Consider `CN1C(C(=O)Nc2cccc(O)c2)=CC(c2ccco2)=NS1(=O)=O`, for which the survival is 88% (inactive). The value for `COc1ccccc1NC(=O)Cn1c(=O)n(-c2ccccc2Cl)c(=O)c2sc3ccccc3c21` was 77% (inactive); that for `Cc1cc(Nc2cc(Cl)ccc2C)n2nc(Cc3ccccc3)nc2n1` was 50% (inactive); that for `COc1ccc(-c2nc3ccccc3o2)cc1NC(=O)c1ccc(-c2ccc(C)c(Cl)c2)o1` was 41% (active). The value for `Cn1c(=O)c2c(-c3ccccc3Cl)n(Cc3ccc(Cl)cc3)cc2n(C)c1=O` was 60% (inactive).

Turning to `Cc1ccc(CN2C(=O)c3ccccc3Sc3ccc(C(=O)NCc4ccco4)cc32)cc1`, the survival was 81% (inactive).

Take `Cc1cc(C)cc(Nc2cc(-c3ccccc3)nc(C)n2)c1`: the survival is 8% (active). For the molecule `CCCCCSc1nnc2c(n1)OC(CC)Nc1ccc(Br)cc1-2` (stereo not drawn), the survival is 63% (inactive). For the molecule `CC(=O)Nc1ccc(S(=O)(=O)NCCc2csc3nc(-c4ccc(Cl)cc4)nn23)cc1`, the survival was 70% (inactive). The value for `COc1cc(OC)c(NC(=O)c2sc3nc4n(c(=O)c3c2C)CCCC4)cc1Cl` was 64% (inactive); that for `O=C(Nc1ccc(C(=O)N2CCN(c3ccccc3)CC2)cc1)c1nsc2ccccc12` was -1% (active). The figure for `CC1CCN(S(=O)(=O)c2cccc(C(=O)N(C)C3(C)CCS(=O)(=O)C3)c2)CC1` (stereo not drawn) is 75% (inactive); for `COc1ccc(OC)c(NC(=O)Cn2cc(S(=O)(=O)c3ccccc3)c(=O)c3cc(C)ccc32)c1` it is 70% (inactive); for `COc1cccc(CNC(=O)CSc2c3c(nc4ccc(Cl)cc24)CCCC3)c1OC` it is 62% (inactive). In the case of `CCc1ccc(Cn2c(CNS(=O)(=O)c3ccc(F)c(Cl)c3)nc3cccnc32)cc1`, the survival is 20% (active). The figure for `COc1ccccc1NC(=O)c1oc2ccccc2c1NC(=O)Cc1ccccc1` is 78% (inactive); for `CSc1ncc(C(=O)Nc2ccccc2C(=O)c2ccccc2)c(C)n1` it is 64% (inactive); for `COC(=O)c1c(SC)nc2ccccc2c1OCc1ccc(C)cc1C` it is 46% (active).

As to `Cc1cc(NS(=O)(=O)c2ccc(NC(=O)COc3ccc(Cl)cc3)cc2)nc(C)n1`, the survival was 54% (inactive). As to `CCOc1ccccc1CNC(=O)CSc1nnc(C)c2c(C)n(-c3ccccc3)nc12`, the survival was 83% (inactive). As to `COC(=O)c1ccc(Nc2cc(=O)[nH]c(=O)[nH]2)cc1`, the survival was 79% (inactive). Regarding `COc1cc(/C=C(\C#N)c2nc3ccccc3[nH]2)ccc1OCc1ccc(F)cc1`, the survival is 70% (inactive). The value for `Cc1ccccc1CSc1nc2cccnc2n1Cc1ccc(C(=O)NCCc2cccs2)cc1` was 47% (active). For `Cc1ccc(OCCn2c(CNc3cccc(C)c3)nc3ccccc32)cc1`, the survival is -3% (active). `CCOC(=O)c1[nH]c(C)c(CCC(=O)NCc2ccc(OC(C)C)cc2)c1C`: the survival was 80% (inactive). The figure for `O=C(Nc1cc(-c2nc3cc(Cl)ccc3o2)ccc1Cl)c1cc2ccccc2o1` is 82% (inactive). For the molecule `CCCOc1ccc(NC(=O)CC2C(=O)N(c3ccc(C)cc3)C(=O)N2C(C)C)cc1` (stereo not drawn), the survival is 128% (inactive). Take `Oc1cccc(-c2nc3ncccn3c2Nc2cccc(C(F)(F)F)c2)c1`: the survival is 62% (inactive). As for `CCOc1ccc(-c2cc(NC(=O)Nc3ccccc3Cl)c(C(=O)OC)s2)cc1`, the survival is 56% (inactive).

Regarding `Cc1ccc(NC(=O)Cn2nc(-c3ccncc3)ccc2=O)cc1Cl`, the survival was 120% (inactive).

Regarding `COC(=O)c1c(NC(=O)CCCOc2ccc(C)cc2)sc2c1CCCC2`, the survival is 8% (active).
